Test results as given in PubChem BioAssay AID1159580 (chemical genetic matrix, 2015).
“And” between values parts separate entries of the source, which are not always exact repeats. Equal values may be shown once. Hit rate of the full screen: of about 5,500 compounds, about 2,000 (36%) were called active. About 18% were inconclusive and are not listed. Cut-off read from the data, not from the text of the source: active = normalized growth mostly below about 0.91 (no sharp cut-off); inconclusive = no clear call, values can overlap the other calls; inactive = mostly above about 0.92. The list shows a part of the results.

Test: chemical genetic growth profiling, strain panel (AID 1159580);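 note: tested at 20 µM; growth read once vehicle control cultures reached saturation at 30 °C; 1 = growth at the plate median or of vehicle wells; lower values mean less growth of the strain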
Details: S. cerevisiae deletion strains, growth OD

Measured: normalized growth

COc1cc2ccc(=O)oc2cc1O
inactive: locus YAL013W, strain DEP1, hits give low values 1.03 | locus YAL021C, strain ccr4, hits give low values 0.958 | locus YAL026C, strain drs2, hits give low values 0.968 | locus YAL030W, strain snc1, hits give low values 0.977 | locus YBL061C, strain skt5, hits give low values 0.965 | locus YBR009C, strain hhf1, hits give low values 1.01 | locus YBR021W, strain FUR4, hits give low values 0.985 | locus YBR023C, strain chs3, hits give low values 0.958 | locus YBR171W, strain sec66, hits give low values 0.984 | locus YBR229C, strain ROT2, hits give low values 0.946 | locus YBR231C, strain swc5, hits give low values 0.966 | locus YBR279W, strain paf1, hits give low values 0.96 | locus YCL011C, strain gbp2, hits give low values 0.946 | locus YCL016C, strain dcc1, hits give low values 0.94 | locus YCL029C, strain bik1, hits give low values 0.979 | locus YCL069W, strain vba3, hits give low values 0.98 | locus YCR088W, strain abp1, hits give low values 0.985 | locus YDL005C, strain med2, hits give low values 0.992 | locus YDL035C, strain GPR1, hits give low values 0.97 | locus YDL040C, strain nat1, hits give low values 0.973 | locus YDL074C, strain BRE1, hits give low values 1.04 | locus YDL101C, strain DUN1, hits give low values 0.999 | locus YDL185W, strain tfp1, hits give low values 0.974 | locus YDL192W, strain arf1, hits give low values 1 | locus YDR001C, strain nth1, hits give low values 0.976 | locus YDR069C, strain doa4, hits give low values 0.995 | locus YDR101C, strain arx1, hits give low values 0.987 | locus YDR137W, strain rgp1, hits give low values 1 | locus YDR150W, strain NUM1, hits give low values 1 | locus YDR159W, strain sac3, hits give low values 0.941 | locus YDR162C, strain NBP2, hits give low values 0.953 | locus YDR195W, strain ref2 0.994 | locus YDR297W, strain sur2, hits give low values 0.99 | locus YDR318W, strain mcm21, hits give low values 0.992 | locus YDR334W, strain swr1, hits give low values 0.959 | locus YDR335W, strain msn5, hits give low values 0.96 | locus YDR388W, hits give low values 1 | locus YDR392W, strain spt3, hits give low values 0.883 | locus YDR502C, strain sam2, hits give low values 0.999 | locus YEL003W, strain gim4, hits give low values 0.987 | locus YEL037C, strain rad23, hits give low values 0.974 | locus YEL061C, strain CIN8 (second series), hits give low values 0.977 | locus YEL061C, strain CIN8, hits give low values 0.987 | locus YER015W, strain faa2, hits give low values 0.967 | locus YER016W, strain bim1, hits give low values 0.949 | locus YER110C, hits give low values 1.01 | locus YER111C, strain swi4, hits give low values 0.967 | locus YER155C, strain BEM2 (second series), hits give low values 1.01 | locus YER155C, strain BEM2, hits give low values 1 | locus YER167W, strain BCK2, hits give low values 0.984 | locus YFR010W, strain ubp6, hits give low values 0.996 | locus YGL078C, strain dbp3, hits give low values 1 | locus YGL086W, strain mad1, hits give low values 0.998 | locus YGL167C, strain pmr1, hits give low values 0.978 | locus YGL173C, strain kem1, hits give low values 1.02 | locus YGL227W, strain vid30, hits give low values 0.975 | locus YGL240W, strain doc1, hits give low values 1 | locus YGL248W, strain PDE1, hits give low values 0.998 | locus YGL253W, strain hxk2, hits give low values 0.939 | locus YGR078C, strain PAC10, hits give low values 1.02 | locus YGR135W, strain pre9, hits give low values 1 | locus YGR252W, strain gcn5, hits give low values 1 | locus YHR013C, strain ard1, hits give low values 0.916 | locus YHR027C, strain rpn1, hits give low values 0.968 | locus YHR030C, strain SLT2, hits give low values 0.987 and 0.966 | locus YHR079C, strain IRE1 (second series), hits give low values 1.01 | locus YHR079C, strain IRE1, hits give low values 0.976 | locus YHR094C, strain hxt1, hits give low values 0.992 | locus YHR129C, strain ARP1, hits give low values 0.994 | locus YHR142W, strain chs7, hits give low values 0.914 | locus YHR200W, strain rpn10, hits give low values 0.991 | locus YIL066C, strain RNR3, hits give low values 0.935 | locus YIL073C, strain SPO22, hits give low values 1.01 | locus YIL125W, strain kgd1, hits give low values 1 | locus YIR030C, strain dcg1, hits give low values 0.996 | locus YJL092W, strain hpr5, hits give low values 0.968 | locus YJL095W, strain BCK1 (second series), hits give low values 0.987 | locus YJL095W, strain BCK1, hits give low values 1.02 and 1.01 | locus YJL115W, strain asf1, hits give low values 0.952 | locus YJL129C, strain trk1, hits give low values 0.929 | locus YJL134W, strain LCB3, hits give low values 0.982 | locus YJL154C, strain vps35, hits give low values 0.973 | locus YJL164C, strain tpk1, hits give low values 0.979 | locus YJL166W, strain qcr8, hits give low values 1 | locus YJL168C, strain set2, hits give low values 0.995 | locus YJL187C, strain SWE1 (second series), hits give low values 1.03 | locus YJR043C, strain POL32, hits give low values 0.954 | locus YJR066W, strain TOR1, hits give low values 0.929 | locus YKL009W, strain mrt4, hits give low values 1 | locus YKL068W, hits give low values 0.992 | locus YKL085W, strain MDH1 (second series), hits give low values 0.995 | locus YKL085W, strain MDH1, hits give low values 0.995 | locus YKL160W, strain elf1, hits give low values 0.931 | locus YKR001C, strain vps1, hits give low values 0.987 | locus YKR026C, strain gcn3, hits give low values 0.983 | locus YKR091W, strain srl3, hits give low values 0.963 | locus YLL001W, strain dnm1, hits give low values 1 | locus YLL026W, hits give low values 0.971 | locus YLL041C, strain sdh2, hits give low values 0.999 | locus YLR027C, strain aat2, hits give low values 0.989 | locus YLR039C, strain RIC1, hits give low values 0.971 | locus YLR058C, strain SHM2, hits give low values 0.988 | locus YLR102C, strain apc9, hits give low values 1 | locus YLR113W, strain HOG1, hits give low values 1.04 | locus YLR221C, strain rsa3, hits give low values 1.03 | locus YLR258W, strain gsy2, hits give low values 0.95 | locus YLR262C, strain YPT6 (second series), hits give low values 0.982 | locus YLR262C, strain YPT6, hits give low values 0.969 | locus YLR268W, strain sec22, hits give low values 1.01 | locus YLR320W, strain mms22, hits give low values 1.01 | locus YLR330W, strain CHS5, hits give low values 0.988 | locus YLR342W, strain FKS1 (second series), hits give low values 0.988 | locus YLR342W, strain FKS1, hits give low values 0.973 | locus YLR357W, strain rsc2, hits give low values 0.947 | locus YLR370C, strain arc18, hits give low values 0.964 | locus YLR371W, strain rom2, hits give low values 0.994 | locus YLR384C, strain iki3, hits give low values 0.941 | locus YLR418C, strain cdc73, hits give low values 1 | locus YML016C, strain PPZ1, hits give low values 0.986 | locus YML032C, strain rad52, hits give low values 0.986 | locus YML120C, strain ndi1, hits give low values 1 | locus YML124C, strain tub3, hits give low values 1.01 | locus YMR058W, strain fet3, hits give low values 0.971 | locus YMR078C, strain ctf18, hits give low values 1 | locus YMR125W, strain sto1, hits give low values 0.97 | locus YMR129W, hits give low values 0.976 | locus YMR205C, strain PFK2, hits give low values 1 | locus YMR223W, strain ubp8, hits give low values 0.997 | locus YMR231W, strain pep5, hits give low values 0.992 | locus YMR307W, strain GAS1, hits give low values 0.904 | locus YNL067W, strain RPL9B, hits give low values 1.06 | locus YNL071W, strain lat1, hits give low values 0.986 | locus YNL183C, strain NPR1, hits give low values 0.975 | locus YNL209W, strain ssb2, hits give low values 0.968 | locus YNL233W, strain BNI4, hits give low values 1.07 | locus YNL248C, strain rpa49, hits give low values 0.903 | locus YNL250W, strain rad50, hits give low values 1.01 | locus YNL271C, strain bni1, hits give low values 0.994 | locus YNL298W, strain CLA4, hits give low values 0.994 | locus YNL307C, strain MCK1, hits give low values 1 | locus YNL322C, strain KRE1 (second series), hits give low values 0.948 | locus YNR049C, strain mso1, hits give low values 0.955 | locus YNR052C, strain pop2, hits give low values 1.03 | locus YOL012C, strain htz1 0.802 | locus YOL147C, strain pex11, hits give low values 0.999 | locus YOR001W, strain rrp6, hits give low values 1.03 | locus YOR061W, strain CKA2, hits give low values 0.975 | locus YOR069W, strain VPS5, hits give low values 0.987 | locus YOR070C, strain gyp1, hits give low values 0.975 | locus YOR080W, strain dia2, hits give low values 0.967 | locus YOR083W, strain WHI5, hits give low values 0.896 | locus YOR106W, strain vam3, hits give low values 0.923 | locus YOR136W, strain idh2, hits give low values 0.998 | locus YOR144C, strain elg1, hits give low values 1 | locus YOR184W, strain ser1, hits give low values 0.995 | locus YOR231W, strain MKK1, hits give low values 0.976 | locus YOR265W, strain rbl2, hits give low values 0.97 | locus YOR270C, strain vph1, hits give low values 0.923 | locus YOR290C, strain snf2, hits give low values 0.929 | locus YOR316C, strain cot1, hits give low values 0.994 | locus YPL051W, strain arl3, hits give low values 0.963 | locus YPL078C, strain atp4, hits give low values 0.939 | locus YPL106C, strain sse1, hits give low values 0.899 | locus YPL240C, strain hsp82, hits give low values 0.987 | locus YPL241C, strain CIN2, hits give low values 0.997 | locus YPL256C, strain CLN2, hits give low values 1.01 | locus YPR119W, strain clb2, hits give low values 0.995 | locus YPR141C, strain kar3, hits give low values 0.989 | locus YPR163C, strain tif3, hits give low values 0.989 | locus YPR167C, strain met16, hits give low values 0.997 | strain wtn01, hits give low values 1.01
